Compounds with a hit are over-represented: about 2.2% of the library has one in this group of screens.
HSP90 refold inh – blocks HSP90-mediated luciferase refolding in reticulocyte lysate; Rabbit reticulocyte lysate, luciferase refolding luminescence, 3 h; inhibition, % at 5.6 µM; actives 0.91% (n = 290,000); AID 1789;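 active means inhibition above the screen-wide mean plus 3 SD, computed separately per campaign, cut at about 16% in these data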;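 further: inhibitors lower the luminescence because luciferase stays unfolded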
LGR2 inh – blocks bursicon-induced cAMP signaling via Drosophila LGR2; HEK293 LGR2, CRE-luciferase, bursicon-stimulated, 4 h; inhibition, % at 9.99 µM; actives 0.35% (n = 380,000); AID 720647;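 active means drop in luminescence signal, shown as inhibition above about 50% in the replicate tests, limit read from the data, passing the limit was not always enough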;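 further: agonist challenge used bursicon conditioned medium at about half maximal strength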
TWEAK-Fn14 inh – TWEAK-Fn14 signaling inhibition | inhibition, % at 10 µM | AID 1159606 | TWEAK-stimulated Fn14 reporter cells, luciferase luminescence, 8 h | actives 2% (n = 360,000); in the data active means inhibition above about 50%
TROY NFkB inh – TROY signaling inhibition. Q293 LMP1-TROYcd NF-kB luciferase reporter, 4 h. inhibition, % at 10 µM. actives 0.98% (n = 360,000). AID 1347056;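 active means compounds whose plate-normalised and pattern-corrected inhibition of the luciferase reporter signal at the single screening dose is 50% or more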
Of the large screens only hits and unclear results are named; the others gave an inactive call.

COC(=O)c1ccccc1NC(=O)c1ccc(-c2ccc(Br)cc2)o1	TWEAK-Fn14 inh 77, TROY NFkB inh 81
O=c1cc(CSc2nnc(-c3cccs3)n2Cc2ccccc2)nc2sc3ccccc3n12	TWEAK-Fn14 inh 52.6 (no result: LGR2 inh)
CCOC(=O)C1CCN(c2c(Nc3ccc4c(c3)OCCO4)c(=O)c2=O)CC1	TWEAK-Fn14 inh 81, TROY NFkB inh 63
Cc1csc(NC(=O)c2cc3c(s2)CCC3)n1	TWEAK-Fn14 inh 68 (no result: LGR2 inh)
CNC[C@H]1Oc2ccc(NC(=O)Nc3c(C)noc3C)cc2C(=O)N([C@H](C)CO)C[C@H]1C	none (no result: HSP90 refold inh, TWEAK-Fn14 inh, TROY NFkB inh)
O=C(Nc1nccs1)c1ccc2sc([C@H]3C[C@H](O)[C@@H](CO)O3)nc2c1	none (no result: HSP90 refold inh)
COc1ccc2c3c([nH]c2c1)[C@@H](CO)N(C(=O)C1CCC1)CC31CCN(C(=O)c2ccncc2)CC1	none (no result: HSP90 refold inh, TWEAK-Fn14 inh, TROY NFkB inh)
O=C(C[C@H]1CC[C@H](NC(=O)c2cccnc2)[C@H](CO)O1)NCCN1CCCCC1	none (no result: HSP90 refold inh, TWEAK-Fn14 inh, TROY NFkB inh)
COc1ccccc1NC(=O)CCCC(=O)OCC(F)(F)C(F)F	TWEAK-Fn14 inh 62.7
CN1c2ccccc2C(C)(C)[C@]12C=Cc1cc(O)ccc1O2	TWEAK-Fn14 inh 102
Cc1nc([N+](=O)[O-])c(Br)n1CC(=O)c1ccccc1	none (no result: LGR2 inh)
CCOc1ccc(OCc2cccc(C(=O)O)c2)cc1	LGR2 inh 102 (no result: HSP90 refold inh)
O=S(=O)(N[C@@H]1CC[C@H](CCn2cc(-c3cccc(F)c3)nn2)O[C@H]1CO)c1ccc(F)cc1	none (no result: HSP90 refold inh, TWEAK-Fn14 inh, TROY NFkB inh)
CN1C(=O)N(C)c2ccc(C=O)c3cccc1c23	none
O=C1c2cccc(O)c2C(=O)c2c(O)cccc21	none (no result: LGR2 inh, TWEAK-Fn14 inh, TROY NFkB inh)
O=C(C[C@H]1C[C@H](C(=O)N2CCCCC2)[C@@]2(CCc3ccccc3)c3[nH]c4ccc(Cl)cc4c3CCN2C1=O)NCCc1ccccn1	TWEAK-Fn14 inh 69, TROY NFkB inh 63 (no result: HSP90 refold inh, LGR2 inh)
COc1ccc(S(=O)(=O)N(C)C[C@@H]2Oc3ccc(NC(=O)Nc4ccc5c(c4)OCO5)cc3CC(=O)N([C@@H](C)CO)C[C@H]2C)cc1	none (no result: HSP90 refold inh, TWEAK-Fn14 inh, TROY NFkB inh)
CCOc1ccc(C(=O)N2CCCC(c3nc(-c4cccs4)no3)C2)cc1 (stereo not drawn)	TWEAK-Fn14 inh 63, TROY NFkB inh 64
Cc1ccc(NC(=O)/C=C/c2cccc(C(F)(F)F)c2)cc1	none
Cc1ccc(-c2cnc3c(c2)C(=O)N([C@@H](C)CO)C[C@H](C)[C@H](CN(C)C(=O)Cc2ccccc2)O3)cc1	none (no result: HSP90 refold inh, TWEAK-Fn14 inh, TROY NFkB inh)
O=C(CCS(=O)(=O)c1ccc(Br)cc1)NCc1cccs1	HSP90 refold inh 17
O=C(Cc1cccnc1)N[C@@H]1CC[C@@H](CCn2cc(Cc3ccccc3)nn2)O[C@@H]1CO	none (no result: HSP90 refold inh, TWEAK-Fn14 inh, TROY NFkB inh)
COc1ccc2c3c(n(C)c2c1)[C@H](CO)N(C(=O)Nc1c(C)noc1C)CC31CCN(CC2CC2)CC1	none (no result: HSP90 refold inh, TWEAK-Fn14 inh, TROY NFkB inh)
O=C(Nc1nc2ccccc2s1)c1ccc2sc([C@H]3C[C@H](O)[C@@H](CO)O3)nc2c1	LGR2 inh 98.4, TWEAK-Fn14 inh 64.1 (no result: HSP90 refold inh)
N#CCCn1[nH]c(-c2ccccc2)cc1=O	HSP90 refold inh 31
COC(=O)c1cccc2c1-c1ccccc1/C2=N/O	TWEAK-Fn14 inh 83, TROY NFkB inh 56 (no result: LGR2 inh)
COc1cc(/C=N/NC(N)=S)cc(Br)c1OCc1ccccc1F	TWEAK-Fn14 inh 64
CC=Cc1ccc2n(c1=O)C[C@H]1[C@H](CO)[C@@H](C(=O)NCc3ccncn3)N(C(=O)C3CCCC3)[C@@H]21 (mixture of isomers)	none (no result: HSP90 refold inh, TWEAK-Fn14 inh, TROY NFkB inh)
CCOCCCNC(=O)C(NC(=O)CNC(C)=O)c1ccc(C)cc1 (stereo not drawn)	TWEAK-Fn14 inh 73 (no result: LGR2 inh)
O=C(CCN1CCCCC1)NCC[C@@H]1CC[C@H](NS(=O)(=O)c2cccc(F)c2)[C@H](CO)O1	none (no result: HSP90 refold inh, TWEAK-Fn14 inh, TROY NFkB inh)
O=C(NNC(=S)Nc1cccc(C(F)(F)F)c1)c1ccccc1Cl	none
C[C@@H]1CN([C@@H](C)CO)C(=O)c2cccc(NC(=O)Nc3ccc(F)cc3)c2O[C@H]1CN(C)C(=O)NC1CCCCC1	none (no result: HSP90 refold inh, TWEAK-Fn14 inh, TROY NFkB inh)
C/C(=N\NC(=O)c1ccc(CN2CCc3ccccc3C2)cc1)c1ccccc1O	TWEAK-Fn14 inh 83
